Test results published in PubChem BioAssay (NCI).
About 83,000 compounds went through this panel and 20% of them were active in at least one assay; those are over-represented in the sample as a whole.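 Testing used 96-well plates and a 48-hour single-concentration exposure. Example: -40 means 40% of the starting cells died.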 Calls of active or inactive are those of the source.

These molecules were tested on HCT-15 colon (assay: NCI-60 one-dose screen, 48 h (100 = growth as untreated, 0 = no growth, -100 = all killed)). Details: 10 µM unless noted.
Protocol: Growth inhibition of the HCT-15 human tumor cell line is measured as a screen for anti-cancer activity. Cells are grown in 96 well plates and exposed to the test compound for 48 hours. Compounds are tested at a single concentration, which is 10^-5 M for most compounds. The reported endpoint is percent growth (GI% or GIPRCNT), where numbers from 0 - 100% represent growth inhibition, and numbers from -100% - 0 represent cell death. For example, a value of 40 represents 60% growth inhibition. A value of 0 means no net growth occurred over the course of the experiment. A value of -40 indicates 40% of cells at the beginning of the experiment died by the end of the experiment. A value of -100 means all cells are dead at the end of the experiment.
NCI-60 Human Tumor Cell Lines Screen was performed using the standard one-dose NCI protocol, which is described in more detail at https://dtp.cancer.gov/discovery_development/nci-60/default.htm.
Compounds with GIPRCNT values below 10 were considered active. Activity score was based on GIPRCNT using the following formula: […]
Score is 0 for GIPRCNT values of 100 or above, 50 for GIPRCNT values of 0, and 100 for GIPRCNT values of -100.

SMILES | growth
O=C1CCCC2=C1C(c1c[nH]c3ccc(Br)cc13)Cc1cc(Br)ccc1N2 (stereo not given) | 26.5% (inactive)
COCCNc1ccc2ncc(C#Cc3cncc(C(=O)Nc4ccc(CN5CCN(C)CC5)c(C(F)(F)F)c4)c3)n2n1 | -22.7% (active)
CC/C(=C/c1cc(OC)ccc1O)c1ccc2cc(OC)ccc2[o+]1 | 23.9% (inactive)
CC(=O)N1C(=S)NC(=O)C1CC(C)C (stereo not given) | 99.7% (inactive)
Oc1ccc(CSc2nnc(-c3ccc(Cl)cc3)n2-c2ccccc2)c2cccnc12 | 14.4% (inactive)
COc1ccc(/C=C(/C)c2ccc3ccc(OC)cc3[o+]2)c(O)c1 | 22.5% (inactive)
O=S(=O)(NCCCNc1nccc(-c2[nH]c(-c3ccccc3)nc2-c2ccc(Cl)c(O)c2)n1)c1cccc(F)c1 | 38.6% (inactive)
COc1ccccc1C(=O)Nc1cccc2c1C(=O)C(=O)C=C2 | 93.6% (inactive)
CC(c1ccccc1)N1CSc2nc3ncncc3n2C1 (stereo not given) | 37.3% (inactive)
Cn1ccnc1C(=O)/C=C/C=C/c1ccc(C(=O)Nc2ccc(F)cc2)cc1 | -36.8% (active)
COc1cc(Cn2cc3c(c2)-c2onc(CN4CCCC4)c2CC3)cc(OC)c1OC | 94.7% (inactive)
Cc1cc2ncc(-c3cc4ccccc4c(N4CCN(C)CC4)n3)nc2cc1C | -69.7% (active)
CNC(=O)c1cc(-n2ccc3cc(NC(=O)Nc4ccc(N5CCOCC5)c(C(F)(F)F)c4)ccc32)ccn1 | 30.2% (inactive)
C=CCn1c(SCC(=O)Nc2ccc(C(=O)/C=C/c3ccc(Br)cc3)cc2)nnc1-c1c[nH]c2ccccc12 | 93.4% (inactive)
O=C(Nc1ccc(N=Cc2c(O)[nH]c3ccccc23)cc1)Nc1nccs1 | 29% (inactive)
COc1ccc(-c2nc3cc(Cl)c(Cl)cc3n2CC(=O)N=Nc2c(O)[nH]c3ccc(OC)cc23)cc1 | 43.7% (inactive)
O=C(Cn1cc[n+](CC(=O)c2ccc(-c3ccccc3)cc2)c1)Nc1cccc2cccnc12 | 101% (inactive)
Cc1cc2nc(C(Cl)Cl)nc(-c3cccs3)n2n1 | 11.4% (inactive)
O=C(CSc1nnc(-c2ccc(Cl)cc2)n1-c1ccccc1)Nc1cccc(Cl)c1 | 79.5% (inactive)
C#CC(=O)N(c1ccc(OC)cc1OC)C(C(=O)NCC(=O)OCC)c1cccs1 (stereo not given) | 56.6% (inactive)

SMILES | growth
CCNC(=O)N1CCc2cc(OC)c(OCCc3ccc(OC)cc3)cc2C1c1ccc(OC)cc1C (stereo not given) | 10.8% (inactive)
Cc1ccc(-n2c(/C=C3\C(=O)Nc4ccccc43)ccc2CO)cc1 | 31.2% (inactive)
O=C(CSc1nc2ccccc2c(=O)n1-c1ccccc1)Nc1ccc(-c2nc3ccc([N+](=O)[O-])cc3[nH]2)cc1 | 61.3% (inactive)
O=C(NNc1nc2cc(F)cc(F)c2n2cccc12)c1cnccn1 | 24.8% (inactive)
Cn1ccnc1C(=O)/C=C/c1ccc(CNC(=O)c2ccc(Cl)cc2)cc1 | -14.5% (active)
COc1cccc(C(=O)Nc2cccc(C#Cc3cccc4[nH]nc(N)c34)c2)c1 | 28.9% (inactive)
O=C1[C@@H]2Cc3c([nH]c4ccccc34)[C@H](c3c(Cl)cccc3Cl)N2C(=O)CN1C1CCN(CC2CCCCC2)CC1 | 7% (active)
COc1ccc(C(=O)c2c(N)c(C#N)cn2-c2ccccc2OC)cc1 | 26% (inactive)
COc1ccc(COc2ccc(/C=C3\C(=O)Nc4ccccc43)cc2OC)cc1 | 105% (inactive)
C#CCC#CCN1CCC[C@H]1C(=O)NCC(=O)OC | 102% (inactive)
c1cn2c(ccc3nc(-c4cn[nH]c4)c4c(c32)CCCC4)n1 | 35.1% (inactive)
O=C(NNc1nc2cc(F)c(F)cc2n2c(CN3CC4CNCC4C3)ccc12)c1cnccn1 (stereo not given) | 23% (inactive)
O=C(CN1CCN(c2cc(=O)n(-c3ccccc3)c3ccccc23)CC1)Nc1nc(-c2ccc(Cl)cc2)cs1 | 39.7% (inactive)
CN1CCN(Cc2ccc(NC(=O)c3cncc(C#Cc4cnc5ccc(OCC6(C)COC6)nn45)c3)cc2C(F)(F)F)CC1 | -78.6% (active)
c1ccc(C(c2nc3ncncc3[nH]2)N2CSc3nc4ncncc4n3C2)cc1 (stereo not given) | 80.4% (inactive)
COc1cc(OC)c(S(N)(=O)=O)cc1C(C)=O | 103% (inactive)
CC(=O)Nc1cccc(Nc2nc(N[C@H](C)c3ccccc3)c3ccccc3n2)c1 | 41.5% (inactive)
O=c1[nH]c(Sc2sc3ccc(Cl)cc3c2CBr)nc(=S)[nH]1 | 21.2% (inactive)
O=C(Nc1ccc2c(ccn2Cc2ccccn2)c1)c1cnccn1 | 112% (inactive)
C[C@@H](Nc1ncnc2ccc(-c3cnc(Cl)c(NS(C)(=O)=O)c3)cc12)c1ccccc1 | 66% (inactive)
